Hits are enriched below; roughly 27% of the tested compounds scored in any of these assays.
sEH inhibitor: inhibitors of human soluble epoxide hydrolase | P34913 | recombinant human sEH enzymatic activity assay | inhibition, % at 2 µM | 0.34% of 91,000 active | AID 707; in the data active = inhibition above about 80%
sEH activator: soluble epoxide hydrolase (human) activation. P34913. purified human sEH enzymatic activity, activator screen. activation, % at 2 µM. 0.04% of 91,000 active. AID 717; in the data active = activation above about 37%
CYP2C19 inhib: inhibitors of human CYP2C19; CYP2C19 Supersomes, luciferin-H EGE luminescence, 30 min; inhibition, % at 5 µM; 21% of 96,000 active; AID 778;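 active = CYP2C19 inhibition above a set limit at 5 µM in the primary screen, cut at about 50% in these data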;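 note: plate controls were negative control wells for no effect and 2.5 mM tranylcypromine positive control for full effect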
CYP2C19 act: cytochrome P450 2C19 (human) activation; P33261; recombinant CYP2C19, luciferin-H EGE luminescence; hits give high values; 0 = fully inhibited enzyme, 1 = untreated enzyme; activation factor at 5 µM; 96,000 tested, under 10 active; AID 1025;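 active = activation factor of at least 2 at 5 µM in the primary screen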;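 note: 0 = wells with 2.5 mM tranylcypromine and 1 = vehicle-only wells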
CYP2C9 activ: CYP2C9 (human) activation. P11712. recombinant CYP2C9, luciferin-H conversion, luminescence; hits give high values; factor 1 = untreated enzyme, 0 = blocked. activation factor at 5 µM. 1.4% of 96,000 active. AID 1024;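 active = activation factor of 2 or more for CYP2C9 at a 5 µM dose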;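 note: 0 = sulfaphenazole-blocked wells and 1 = vehicle-only wells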
Target sequence (P11712 whole entry, looked up): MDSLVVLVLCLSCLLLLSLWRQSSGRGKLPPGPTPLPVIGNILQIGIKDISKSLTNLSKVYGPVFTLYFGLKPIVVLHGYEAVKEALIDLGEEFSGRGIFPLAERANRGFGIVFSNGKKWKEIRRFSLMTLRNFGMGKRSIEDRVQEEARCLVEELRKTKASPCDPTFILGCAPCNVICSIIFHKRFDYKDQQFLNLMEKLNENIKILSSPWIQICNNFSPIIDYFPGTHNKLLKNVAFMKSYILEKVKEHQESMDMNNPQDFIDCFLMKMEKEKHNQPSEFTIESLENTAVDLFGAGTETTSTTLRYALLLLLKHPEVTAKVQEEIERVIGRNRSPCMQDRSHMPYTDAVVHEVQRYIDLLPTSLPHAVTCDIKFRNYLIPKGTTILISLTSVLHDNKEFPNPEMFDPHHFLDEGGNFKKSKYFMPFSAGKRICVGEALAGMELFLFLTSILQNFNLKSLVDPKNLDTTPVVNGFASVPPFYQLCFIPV
CYP2C9 inh: blocks human cytochrome P450 2C9. P11712. CYP2C9 Supersomes, luciferin-H conversion, luminescence. inhibition, % at 5 µM. 20% of 96,000 active. AID 777;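 active = blocking of liver enzyme CYP2C9 beyond about 50% at 5 µM, limit read from the data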
* marks the source's active call; other numbers are inactive results; . = no result shown.

SMILES	sEH inhibitor	sEH activator	CYP2C19 inhib	CYP2C19 act	CYP2C9 activ	CYP2C9 inh
CCN1CCN(C(=O)C2CCC(CNS(=O)(=O)c3ccccc3)CC2)CC1 (stereo unspecified)	-9.9	6.8	-24.2	1.2	1.4	-41.1
Cc1cccc(C)c1NC(=O)c1c(C)nn(-c2ccccc2)c1Cl	-8.0	4.8	50.6*	0.5	0.6	43.5
Cc1nc(C)c(NC(=O)N2CCc3ccccc32)cc1NC(=O)N1CCc2ccccc21	12.4	-13.1	52.4*	0.5	0.2	76.7*
C#CCOc1c(Br)cc(/C=N/O)cc1OCC	-1.4	2.1	47.4	0.5	0.3	72.2*
O=C(c1ccc(COc2ccc(Cl)cc2)o1)N1CCN(Cc2ccc3c(c2)OCO3)CC1	7.8	-9.8	16.0	0.8	0.4	62.3*
Cc1c(NC(=S)/C=C2\N(C)c3ccccc3C2(C)C)c(=O)n(-c2ccccc2)n1C	-7.2	6.6	64.7*	0.4	1.9	-93.1
CCOC(=O)c1ccc(-n2c(=S)sc3c(=O)[nH]c(C)nc32)cc1	0.5	-0.3	6.3	0.9	1.1	-13.6
Cc1cc(C)cc(N(CC(=O)N2CCOCC2)S(=O)(=O)c2ccccc2)c1	-12.8	16.5	.	.	.	.
Cc1cc(C(=O)OCC(=O)c2ccc3c(c2)OCCO3)c(C)o1	9.2	-10.3	86.5*	0.1	0.6	39.5
Clc1cccc(CSc2nnc(-c3c[nH]c4ccccc34)o2)c1	16.6	-15.9	-1.5	1	0.7	26.7
O=C(O)CCS(=O)(=O)c1cccc2cccnc12	-5.0	4.9	-6.1	1.1	1	1.3
COc1ccc(C(C)C)cc1S(=O)(=O)N1CCN(C)CC1	-15.8	16.9	36.6	0.6	1.2	-16.3
O=C(NCCOC(=O)c1ccc(C(=O)OCCNC(=O)c2ccccc2)o1)c1ccccc1	-4.8	3.5	35.5	0.6	0.2	83.4*
Cc1cc(C)c(C)c(OCc2nc(-c3cccnc3)no2)c1	2.7	-0.3	68.3*	0.3	0.8	21.5
CN1CCN(c2ccc(Cl)cc2NS(=O)(=O)c2ccccc2Cl)CC1	.	.	18.7	0.8	0.8	17.2
COc1ccc(C2CC(c3ccc(Cl)cc3Cl)n3nc(N)nc3N2)cc1 (stereo unspecified)	-2.5	2.4	.	.	.	.
Cc1ccc(C)c(OCC(O)CN2C(C)CCCC2C)c1 (stereo unspecified)	-1.0	3.1	4.5	1	1.1	-13.5
O=C(CN(C(=O)Cn1nnc(-c2cccs2)n1)c1cnc2ccccc2c1)NCC1CCCO1 (stereo unspecified)	.	.	34.9	0.7	0.3	74.6*
O=C(CSc1nc2cc(Cl)ccc2s1)c1ccco1	.	.	88.9*	0.1	0.9	12.6
CCc1nc2c(sc3nc(N4CCOCC4)c4c(c32)CC(C)(C)OC4)c(=O)o1	.	.	-1.4	1	0.4	60.9*
Cc1nc2ccc(NC(=O)NCCCO)cc2s1	5.7	-3.9	-24.6	1.2	1.2	-22.8
COc1ccc(OC)c(C2=NOC(C(=O)Nc3cc(C)nn3-c3ccccc3)C2)c1 (stereo unspecified)	.	.	42.8	0.6	0.8	17.0
O=C(OCCN(CCOC(=O)c1ccncc1)S(=O)(=O)c1cccs1)c1ccncc1	14.0	-14.2	99.1*	0	0	99.9*
C=CCN(c1ccc(C(=O)N2CCN(c3ccc(F)cc3)CC2)cc1)S(C)(=O)=O	8.3	-7.2	44.2	0.6	0.4	55.2*
O=C(CN(Cc1ccccc1)S(=O)(=O)c1ccccc1)NC1CC1	-3.2	6.9	.	.	.	.
SMILES	sEH inhibitor	sEH activator	CYP2C19 inhib	CYP2C19 act	CYP2C9 activ	CYP2C9 inh
CCOC(=O)Cn1nnnc1C(CC)N(Cc1ccccc1)Cc1cc2cc(C)ccc2[nH]c1=O (stereo unspecified)	3.8	-1.9	58.3*	0.4	0.5	54.4*
Cc1cccc(NC(=O)CN2NS(=O)(=O)c3ccccc3C2=O)c1	-6.1	9.0	32.8	0.7	0.4	59.0*
O=C(Nc1ccc2c(c1)OCO2)C1CCN(S(=O)(=O)Cc2ccccc2)CC1	28.3	-26.8	46.1	0.5	0.4	55.2*
COc1ccc(NC(=O)C23CCC(C)(C(=O)C2)C3(C)C)cc1 (stereo unspecified)	-3.3	1.3	8.4	0.9	1	1.5
COc1ccc(OC)c2sc(NC(=O)c3ccc(Cl)s3)nc12	-22.6	21.4	9.3	0.9	0.8	21.8
Cc1ccccc1NC(=S)NNC(=O)c1csc2c1CCC(C)C2 (stereo unspecified)	6.0	-4.2	97.9*	0	0.3	66.3*
Cc1ccnc(SCC(=O)n2c3c(c4ccccc42)CC(C)CC3)n1 (stereo unspecified)	-12.3	14.3	23.8	0.8	0.9	10.6
Cc1ccc(Cn2ccc(-c3cnc(-c4ccccc4)s3)n2)cc1	-14.8	13.2	-4.5	1	0.9	7.1
O=C(c1oc(=O)c2ccccc2c1-c1ccccc1)N1CCOCC1	.	.	0.3	1	1	2.3
CC(C)c1ccc(-c2noc(C3CCCN(C(=O)c4ccc(F)cc4F)C3)n2)cc1 (stereo unspecified)	16.6	-14.8	81.8*	0.2	0.1	90.1*
Cc1onc(-c2c(F)cccc2Cl)c1C(=O)N1CCCc2ccccc21	-9.1	8.6	66.4*	0.3	0.7	25.7
Cc1noc(C)c1COc1cccc(C(=O)OC(C)C(=O)Nc2ccc3c(c2)OCO3)c1 (stereo unspecified)	24.0	-22.6	37.3	0.6	0.2	80.7*
O=C(CSc1ccc(Cl)cc1)N1CCN(c2ncc(C(F)(F)F)cc2Cl)CC1	0.8	-1.2	42.9	0.6	0.2	81.2*
O=C(Nc1ccccc1F)N(CCCN1CCOCC1)Cc1cc2cc3c(cc2[nH]c1=O)OCCO3	-6.6	5.3	90.4*	0.1	0.5	52.4*
Cc1ccc(CCNC(=O)C2CCC(=O)N2C(C)C)cc1 (stereo unspecified)	.	.	-7.5	1.1	1.2	-19.1
CC(C)NC(=S)NNC(=O)C12CC3CC(CC(C3)C1)C2	-12.2	12.5	6.4	0.9	1.1	-7.2
O=C(CSc1nnc(-c2cc(-c3cccs3)nc3ccccc23)o1)NC1CCCCC1	-10.8	13.1	8.1	0.9	0.5	50.4*
COC(=O)c1ccc(C)c(NC(=O)Cc2coc3cc(OC)ccc23)c1	11.9	-10.1	95.1*	0	0	97.9*
COC(=O)c1c(NC(=O)CSc2n[nH]c(N)n2)sc(C)c1C	-6.4	6.9	13.3	0.9	0.7	31.5
CS(=O)(=O)Nc1cccc2cccnc12	1.8	-1.3	4.6	1	2.4*	-135.7
O=S(=O)(c1ccc(Br)cc1)N1CCN(c2ccc3nnc(-c4ccccc4)n3n2)CC1	-1.5	0.5	60.2*	0.4	0.2	80.1*
CCN(c1ccc(OC)cc1)S(=O)(=O)c1ccc2c(c1)CCN2C(=O)CCC(=O)O	-10.9	9.2	18.2	0.8	0.3	70.1*
Cc1ccc2nc(/C(C#N)=C/c3cn[nH]c3-c3ccc(F)cc3)[nH]c2c1	-7.3	11.1	36.9	0.6	0.6	42.0

Assay outcomes (PubChem)
